# Results as given in PMC5700166.
# Numbering of substitutions follows the chain as printed.
# What was measured:
# Experiment in all cases: protein-binding microarray (PBM); PBM: ~300 nM protein, 6 mM HEPES pH 7.8, 80 mM KCl, 0.5 mM EDTA, 0.5 mM EGTA, 6% glycerol, 35 ng/ul poly-dIdC, 1% milk, 1 h, room temperature; Ap Aiptasia and Nv Nematostella (sea anemones) / Co Capsaspora / Aq Amphimedon (sponge) / Dm Drosophila / Hu human; RHD is the Rel homology domain; high values mean tight binding
# Settings in all cases: dsDNA, one strand shown
# GST-Ap-NF-kB RHD = biological target: T1, GST-Ap-NF-kB RHD (Exaiptasia pallida (Aiptasia), UniProt A0A913YAJ5 2-422)
# T1 sequence: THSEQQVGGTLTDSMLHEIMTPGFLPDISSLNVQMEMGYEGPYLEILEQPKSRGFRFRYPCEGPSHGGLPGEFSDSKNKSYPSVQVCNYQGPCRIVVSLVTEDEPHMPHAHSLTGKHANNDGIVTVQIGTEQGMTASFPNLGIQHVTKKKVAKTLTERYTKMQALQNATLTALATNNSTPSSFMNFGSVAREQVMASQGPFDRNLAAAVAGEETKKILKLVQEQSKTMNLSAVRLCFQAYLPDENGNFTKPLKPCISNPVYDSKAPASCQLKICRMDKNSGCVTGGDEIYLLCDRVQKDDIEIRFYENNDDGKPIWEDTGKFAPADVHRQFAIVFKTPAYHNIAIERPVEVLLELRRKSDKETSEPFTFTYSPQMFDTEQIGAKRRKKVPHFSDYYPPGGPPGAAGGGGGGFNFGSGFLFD
# [1] = biological target: T2, GST-Nv-NF-kB (Cys allele) (Nematostella vectensis, UniProt E5G601 2-411)
# T2 sequence: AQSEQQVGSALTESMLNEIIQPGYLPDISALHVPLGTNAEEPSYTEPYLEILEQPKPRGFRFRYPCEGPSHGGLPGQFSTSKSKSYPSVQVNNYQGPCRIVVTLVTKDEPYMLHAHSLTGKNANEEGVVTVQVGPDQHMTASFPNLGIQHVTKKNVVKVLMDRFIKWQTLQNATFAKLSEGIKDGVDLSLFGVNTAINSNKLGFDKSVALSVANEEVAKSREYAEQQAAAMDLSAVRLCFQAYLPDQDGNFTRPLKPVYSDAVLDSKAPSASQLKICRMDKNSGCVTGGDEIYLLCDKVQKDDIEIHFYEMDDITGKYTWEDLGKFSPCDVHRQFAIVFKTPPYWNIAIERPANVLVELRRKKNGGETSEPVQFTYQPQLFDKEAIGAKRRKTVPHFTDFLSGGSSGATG
# [2] = biological target: T3, GST-Nv-NF-kB (Ser allele) (Nematostella vectensis, UniProt A7UNT2 2-411)
# T3 sequence: T2 sequence with Q21R, C66S, S207N, E215Q, V217A, E225K, A268E, D399E
# GST-Co-NF-kB = biological target: T4, GST-Co-NF-kB (Capsaspora owczarzaki, UniProt F1ARL5 200-546)
# T4 sequence: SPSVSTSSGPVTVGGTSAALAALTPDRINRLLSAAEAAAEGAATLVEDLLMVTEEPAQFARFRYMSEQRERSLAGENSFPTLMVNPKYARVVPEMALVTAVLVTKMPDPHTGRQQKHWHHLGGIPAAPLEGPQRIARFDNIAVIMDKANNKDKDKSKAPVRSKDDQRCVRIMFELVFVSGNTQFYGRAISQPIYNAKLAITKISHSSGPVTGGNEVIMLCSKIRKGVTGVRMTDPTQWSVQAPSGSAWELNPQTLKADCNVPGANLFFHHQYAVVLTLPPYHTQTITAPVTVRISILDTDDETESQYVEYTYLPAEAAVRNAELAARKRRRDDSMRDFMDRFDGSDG
# GST-Dm-Relish = biological target: T5, GST-Dm-Relish (Drosophila melanogaster, UniProt Q94527 99-473)
# T5 sequence: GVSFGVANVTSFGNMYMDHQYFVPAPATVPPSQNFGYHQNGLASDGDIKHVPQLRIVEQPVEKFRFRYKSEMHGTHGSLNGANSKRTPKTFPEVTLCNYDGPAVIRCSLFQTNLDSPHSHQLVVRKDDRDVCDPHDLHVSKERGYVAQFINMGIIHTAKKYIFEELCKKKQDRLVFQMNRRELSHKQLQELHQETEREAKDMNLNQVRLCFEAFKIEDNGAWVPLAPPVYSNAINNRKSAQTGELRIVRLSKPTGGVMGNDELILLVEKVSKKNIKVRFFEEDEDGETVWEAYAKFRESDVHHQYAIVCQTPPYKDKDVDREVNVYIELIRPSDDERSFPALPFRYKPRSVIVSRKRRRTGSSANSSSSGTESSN
# GST-Aq-NF-kB = biological target: T6, GST-Aq-NF-kB (Amphimedon queenslandica, UniProt A9Y5G7 2-389)
# T6 sequence: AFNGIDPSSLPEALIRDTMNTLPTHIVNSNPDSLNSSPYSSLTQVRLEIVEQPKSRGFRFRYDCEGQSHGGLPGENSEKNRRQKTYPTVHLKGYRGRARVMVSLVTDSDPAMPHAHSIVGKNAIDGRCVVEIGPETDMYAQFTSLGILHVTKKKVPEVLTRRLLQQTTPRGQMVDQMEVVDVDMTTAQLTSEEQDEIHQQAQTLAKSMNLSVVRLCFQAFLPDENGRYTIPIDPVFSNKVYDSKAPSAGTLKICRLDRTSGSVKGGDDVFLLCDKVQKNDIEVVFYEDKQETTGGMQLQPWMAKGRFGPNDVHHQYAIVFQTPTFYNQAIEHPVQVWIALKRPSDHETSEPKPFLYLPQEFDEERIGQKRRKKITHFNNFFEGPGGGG
# GST-Hu-p50 = GST-Hu-p50 (Homo sapiens, UniProt P19838 7-356)
# Sequence of GST-Hu-p50 (P19838 7-356): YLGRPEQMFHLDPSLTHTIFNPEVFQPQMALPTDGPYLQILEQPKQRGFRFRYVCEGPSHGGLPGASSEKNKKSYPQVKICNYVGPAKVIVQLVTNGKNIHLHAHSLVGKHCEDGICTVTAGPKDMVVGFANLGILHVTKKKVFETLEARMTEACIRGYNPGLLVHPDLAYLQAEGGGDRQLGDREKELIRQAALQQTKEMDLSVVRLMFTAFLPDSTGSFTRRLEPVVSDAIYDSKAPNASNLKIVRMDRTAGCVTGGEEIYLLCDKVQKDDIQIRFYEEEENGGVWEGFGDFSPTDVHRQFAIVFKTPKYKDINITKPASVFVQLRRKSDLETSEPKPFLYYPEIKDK
Sequence,binding signal (GST-Ap-NF-kB RHD) [z-score],binding signal [1] [z-score],binding signal [2] [z-score],binding signal (GST-Co-NF-kB) [z-score],binding signal (GST-Dm-Relish) [z-score],binding signal (GST-Aq-NF-kB) [z-score],binding signal (GST-Hu-p50) [z-score]
CCGATTAACATCAAAAAATCCCATGATGTTAATCGGGTCTTGATTCGCTTGACGCTGCTG,4.84,5.22,4.17,2.05,8.41,5.43,4.75
CCGATTAACATCAAGGGGGGGCGTGATGTTAATCGGGTCTTGATTCGCTTGACGCTGCTG,4.19,4.66,4.86,3.83,3.7,4.52,4.17
CCGATTAACATCACACTTTTCCCTGATGTTAATCGGGTCTTGATTCGCTTGACGCTGCTG,3.17,4.45,6.11,4.46,1.59,3.57,2.84
CCGATTAACATCAACAATCCCCCTGATGTTAATCGGGTCTTGATTCGCTTGACGCTGCTG,7.89,7.16,7.92,5.22,5.46,5.71,6.6
CCGATTAACATCAAGATTCCCCCTGATGTTAATCGGGTCTTGATTCGCTTGACGCTGCTG,8.66,9.42,10.6,9.18,7.1,7.31,7.32
CCGATTAACATCAAGGGACCCCCTGATGTTAATCGGGTCTTGATTCGCTTGACGCTGCTG,5.77,3.16,3.36,2.03,7.64,4.72,3.57
CCGATTAACATCAAAAACTCCCTTGATGTTAATCGGGTCTTGATTCGCTTGACGCTGCTG,5.39,7.94,7,1.96,6.3,7.5,5.92
CCGATTAACATCACCTTTTTCCCTGATGTTAATCGGGTCTTGATTCGCTTGACGCTGCTG,3.29,4.53,6.24,5.31,1.92,3.4,4.16
CCGATTAACATCAGGGTAAACCCTGATGTTAATCGGGTCTTGATTCGCTTGACGCTGCTG,3.1,4.05,2.62,2.45,5.92,6.52,2.7
CCGATTAACATCAGGGATATACCTGATGTTAATCGGGTCTTGATTCGCTTGACGCTGCTG,3.17,3.3,1.91,1.14,6.4,5.31,1.99
CCGATTAACATCAACAAACCCCCTGATGTTAATCGGGTCTTGATTCGCTTGACGCTGCTG,6.74,5.37,6.79,2.52,7.26,5.03,6.59
CCGATTAACATCAGGGACTTTCATGATGTTAATCGGGTCTTGATTCGCTTGACGCTGCTG,6.28,7.24,7.09,1.04,5.59,6.22,5.49
CCGATTAACATCAAGAACTTCCCTGATGTTAATCGGGTCTTGATTCGCTTGACGCTGCTG,3.37,3.73,3.72,2.1,2.86,4.6,2.19
CCGATTAACATCAAGGATTCCCCTGATGTTAATCGGGTCTTGATTCGCTTGACGCTGCTG,9.7,10.5,10,6.56,9.55,7.75,6.89
CCGATTAACATCAGCAAATCCCCTGATGTTAATCGGGTCTTGATTCGCTTGACGCTGCTG,6.73,7.25,9.83,2.93,5.54,5.19,6.91
CCGATTAACATCAAACTTTCCCCTGATGTTAATCGGGTCTTGATTCGCTTGACGCTGCTG,7.27,8.67,9.66,8.89,4.44,7.57,6.2
CCGATTAACATCAAAATTGCCCCTGATGTTAATCGGGTCTTGATTCGCTTGACGCTGCTG,3.3,4.73,5.76,3.12,2.43,4.55,5.1
CCGATTAACATCAGGGGATCACCTGATGTTAATCGGGTCTTGATTCGCTTGACGCTGCTG,7.26,5.39,6.05,2.95,9.04,6.68,4.71
CCGATTAACATCAAGAATTTCCCTGATGTTAATCGGGTCTTGATTCGCTTGACGCTGCTG,5.92,7.47,7.49,5.07,3.52,7.53,5.23
